Assay outcomes: PubChem BioAssay, National Center for Advancing Translational Sciences (NCATS)
Only some compounds are listed: those with a hit (about 2.5% of all), similar ones and a draw of the others.
Apoferritin bind – qHTS Assay for Identification of Novel General Anesthetics | Ferritin light chain (Equus caballus), P02791 | apoferritin/1-aminoanthracene competitive binding, fluorescence | Potency, µM (titrated, usually from 77.5 µM), without a hit: top-dose activity change, negative = displacement, hits mostly inhibitors | 350,000 tested, 0.074% active | AID 485281, 2010; further: potency means the concentration at half of the fitted maximal effect; on the % scale 0 is the no-effect control and ±100 the full control effect; nearly all actives have a fitted effect of over 20% in size
Target sequence (P02791 2-175 limits assumed): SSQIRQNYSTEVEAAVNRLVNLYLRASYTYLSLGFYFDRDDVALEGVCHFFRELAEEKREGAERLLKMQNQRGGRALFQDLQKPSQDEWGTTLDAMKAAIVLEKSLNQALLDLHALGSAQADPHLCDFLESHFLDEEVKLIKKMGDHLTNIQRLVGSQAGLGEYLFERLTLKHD
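In PBS, apoferritin at 10 uM is loaded with 1-AMA from a 50% saturated solution. After 10 min of compound exposure at ambient temperature, reduced 535 nm fluorescence indicates probe displacement.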
CCT chaperon mod – High-Throughput Screening for Modulators of Cytosolic Chaperonin Activity. 360,000 tested, 0.3% active. purified chaperonin ATPase assay, HTRF ADP detection, 30 min. activity change, % (test concentration not listed), hits read low; in the data active means activity change below about -30%; further: on the % scale 0 is the no-effect control and ±100 the full control effect
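Enzyme 40 or 20 nM (batch-dependent) in Tris pH 7.4/KCl/MgCl2/DTT; cpd 76 uM single point; ATP 10 uM; 30 min 37 °C; Transcreener ADP HTRF detection, 30 min RT; ratio 665/615.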
Akt phos inh – HTS Assay for Inhibitors of Akt Phophorylation: Primary Screen; 360,000 tested, 0.32% active; activity change, % for hits at 50 µM; Neuro2A IGF-stimulated pAkt S473 HTRF, 20 min; hits give low values; in the data active means activity change below about -80%; inconclusive means mostly about -51% to -80%; further: on the % scale 0 is the no-effect control and ±100 the full control effect
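Neuro2A cells (4,500/well, DMEM with 0.5% FBS) were treated with compound at a single 50 µM final concentration, stimulated with 6 nM IGF for 20 min at 37 °C, and lysed. Phospho-Akt Ser473 was read by HTRF as 665/615 ratio ×10^4.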
TDP-43 yeast inh – qHTS of TDP-43 Inhibitors; TDP-43 expressing yeast growth rescue, BacTiter-Glo, 24 h; Potency, µM (doses to about 46.1 µM), without a hit: at the top dose growth rescue (activation), most hits filed as activators; 410,000 tested, 1.8% active; AID 652104, 2013; further: potency means the concentration at half of the fitted maximal effect; % of control where 0% means no effect; nearly all actives have a fitted effect of over 50% in size
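Readout is BacTiter-Glo luminescence of cell growth, so inhibitors register as activators. TDP-43-expressing yeast at OD600=0.02 in galactose medium, after raffinose pregrowth to mid-log, were incubated with compound for 24 hr at 30 deg C.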
Mito fusion yeast – qHTS Assay for Small Molecule Inhibitors of Mitochondrial Division or Activators of Mitochondrial Fusion; AID 485298, 2010; 320,000 tested, 0.23% active; Potency, µM (titrated, usually from 46.1 µM), inactives show at the top dose growth rescue (activation), hits mostly activators; S. cerevisiae fusion-defective mutant growth rescue, CellTiterGlo 48 h; further: potency means the concentration at half of the fitted maximal effect; % of control where 0% means no effect; nearly all actives have a fitted effect of over 45% in size
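Growth-rescue viability read-out: after 48 h at the non-permissive 37C in glycerol/ethanol YPEG, yeast mitochondrial fusion mutants are measured by CellTiterGlo luminescence; compounds (23 nl pinned per well) restoring growth score as division inhibitors or fusion activators.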
aSyn yeast inh – qHTS of alpha-syn Inhibitors. Yeast expressing alpha-synuclein, growth rescue, BacTiter-Glo, 24 h. Potency, µM (series often up to 46.1 µM), for inactives: at the top dose growth rescue (activation), actives largely listed as activators. 370,000 tested, 0.14% active; further: potency means the concentration at half of the fitted maximal effect; % of control where 0% means no effect; nearly all actives have a fitted effect of over 65% in size
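Screening used galactose-induced yeast with toxic alpha-synuclein levels, exposed to compound for 24 hr at 30 deg C. Cell growth, read with BacTiter-Glo luminescence, gave the measured signal.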
Numbers without * were called inactive; i = inactive; ? = inconclusive; nt = no result shown; [ ] = another dose, or the depositor's remark. Unless noted, the call rests on the fitted dose curve; in most records, active means well fitted curve in the direction sought with a large enough effect; inconclusive means small, poorly fitted or top-dose-only effect, or another doubt; inactive means no such curve, though single readings can be large; an effect the other way counts as inactive or inconclusive.

SMILES | Apoferritin bind | CCT chaperon mod | Akt phos inh | TDP-43 yeast inh | Mito fusion yeast | aSyn yeast inh
CCCc1ccc(S(=O)(=O)Nc2ccc(C)c(NS(C)(=O)=O)c2)cc1 | 0% | 1 | i | -21% | 5.6µM* | -5%
COc1ccccc1C1(O)CCN(CC(=O)Nc2nc(-c3ccccc3)cs2)CC1 | -23% | -46* | i | ? | -9% | 0%
COc1ccc(N2CCN(S(=O)(=O)CCNC(=O)COc3ccc(Cl)cc3)CC2)cc1 | -7% | -40* | i | 5% | -2% | -1%
O=C(NCCc1csc(-c2ccccc2)n1)c1c(F)cccc1F | -12% | 1 | i | 20µM* | 3% | -9%
Cc1ccnc(Nc2nc(-c3c(C)nc4sccn34)cs2)c1 | 3% | -2 | nt | 7.1µM* | -1% | nt
N#Cc1ccc(Nc2nc(-c3ccccc3)cs2)cc1 | nt | -1 | i | 3.2µM* | nt | 0%
Fc1ccccc1COc1ccc(/C=N/n2cnnc2)cc1 | ? | -2 | i | 11µM* | 3% | 0%
O=C(/C=C/c1cccs1)Nc1cccc(NC(=O)/C=C/c2cccs2)n1 | -10% | -4 | i | 7.9µM* | 14µM* | -8%
Cc1oc2ccc(O)c(CN3CCCC3)c2c1C(=O)Nc1ccc(C(C)C)cc1 | -12% | nt | nt | 9% | nt | nt
COC(=O)c1sc2cccc(F)c2c1S(=O)(=O)N1CCN(c2ccc(F)cc2)CC1 | 1% | nt | nt | 28% | nt | nt
O=C(CN1C(=O)COc2ccc(S(=O)(=O)N3CCCCCC3)cc21)NCCc1ccccc1 | 4% | nt | nt | 24% | nt | nt
CCOc1ccc(C(=O)Oc2cc(C)[nH]c(=O)c2[N+](=O)[O-])cc1 | -11% | -3 | i | ? | 2% | -9%
Oc1[nH]c2c(Cl)cc(Cl)cc2c1N=NC(=S)NCC1CCCO1 (centres undefined) | -4% | -40* | i | ? | ? | 12%
CCCOc1cccc(C(=O)N/N=C/c2coc3ccccc3c2=O)c1 | -18% | -37* | i | ? | -1% | 4%
Cc1cccc(/C(N)=N/OC(=O)c2cccc3ccccc23)c1 | -6% | nt | nt | nt | -4% | nt
CCC(C)(C)c1ccc(OCCCC[n+]2ccccc2)c(C(C)(C)CC)c1 | ? | 0 | i | 14µM* | 11% | -34%
CCc1nc(SCC(=O)c2ccc3c(c2)OCCO3)c2ccccc2n1 | -11% | -2 | i | 18µM* | 21% | 0%
CCOC(=O)c1ccc(NC(=O)Cc2ccc(-n3c(CC)nc4cccnc43)cc2)cc1 | -11% | nt | nt | 7% | nt | nt
Cc1cc(C)c(Cn2c(=O)n(CCCC(=O)NCc3ccc4c(c3)OCO4)c(=O)c3sccc32)c(C)c1 | -1% | nt | nt | 10% | nt | nt
CN1C(=O)C2C3c4ccccc4C(c4ccccc43)[C@@H]2C1=O (some centres undefined) | -1% | -1 | i | 2% | 12% | -2%
COc1cc(N=Nc2ccc(Br)cc2)cc(C=O)c1O | nt | -2 | i | 13µM* | nt | -38%
Oc1ccc(Br)cc1C1C=C(c2ccc3c(c2)OCO3)NC(c2c(F)cccc2Cl)N1 (centres undefined) | nt | nt | nt | nt | nt | -4%
CC1CCN2c3ccccc3CC3(C(=O)OC(C)(C)OC3=O)C2C1 (centres undefined) | nt | nt | nt | nt | nt | 8%
CC(C)c1ccc(/C=C/C2=NNC(=O)CC2)cc1 | ? | 1 | i | 11µM* | 3% | 0%
COc1ccc(/C=c2\[nH]c(=O)/c(=C/c3ccc(OC)c(OC)c3)[nH]c2=O)cc1OC | nt | nt | nt | nt | nt | 0%
SMILES | Apoferritin bind | CCT chaperon mod | Akt phos inh | TDP-43 yeast inh | Mito fusion yeast | aSyn yeast inh
C=C/C1=C/Cc2ccccc2C(C[N+](=O)[O-])C(C(=O)OC)(C(=O)OC)C1 (centres undefined) | 5%[15.3 µM] | nt | nt | nt | nt | nt
COc1ccc(CNC(=O)Cn2ncc3c4ccccc4n(Cc4cccc(Cl)c4)c3c2=O)cc1 | -2% | nt | nt | 0%[9.22 µM] | nt | nt
COc1ccc2oc3cc(C)[n+]([O-])c(-c4ccc(Cl)cc4)c3c2c1 | -1% | 0 | i | ? | 22µM* | ?
Cc1sc2ccccc2[n+]1CC(=O)O | -7% | -1 | i | 6% | 5% | -4%
COc1ccc(-c2nnc(SCC(=O)Nc3cc(F)ccc3C)o2)cc1 | -6% | -1 | i | 11µM* | -3% | 5%
CC(C)c1ccc(N(C)C(=O)Cc2c(C(=O)O)n(C)c3ccccc23)cc1 | -12% | -4 | i | 28µM* | 3% | 10%
CCCCN(CCCC)C(=O)c1cc2c(=O)n3cccc(C)c3nc2s1 | -8% | nt | nt | 22µM* | nt | nt
Cc1cc(C)c(C#N)c(SCC(=O)c2ccc(Cl)cc2Cl)n1 | ? | 3 | i | -6% | 6% | 1%
CCc1ccc(S(=O)(=O)N2CCN(c3ccc(Cl)c(Cl)c3)CC2)cc1 | 54% | nt | nt | 7% | nt | 3%
Nc1ncnc2c1ncn2C1CCCO1 (centres undefined) | nt | -1 | i | 35µM* | 8% | -13%
COc1ccc(C)cc1-n1nnc(C(=O)Nc2cccc(SC)c2)c1C | -8% | nt | nt | 4% | nt | nt
COc1ccc(NC(=O)CC2C(=O)NCCN2C(=O)c2ccc(N(C)C)cc2)cc1 (centres undefined) | 6% | -50* | i | -7% | -3% | 5%
COc1ccc(-c2noc(=O)n2Cc2ccccc2Cl)cc1 | 3% | -4 | i | 20µM* | 25% | 4%
Cc1ccc(C2=CC(c3ccccc3)n3ncnc3N2)c(C)c1 (centres undefined) | nt | 1 | i | ? | nt | 10%
